Experimental data published in PubChem BioAssay (Tox21).
Records with an inconclusive call do not appear. Activity calls are given as the source filed them. Unless noted, the call rests on the fitted dose curve; in most records, active means well fitted curve in the direction sought with a large enough effect in the repeat runs; inconclusive means weak or mixed curves; inactive means no such curve, though single readings can be large; an effect the other way counts as inactive or inconclusive.

Key:
[1] = A CellTox Green Cytotoxicity Assay to monitor cytotoxicity in HEK293 cells - 16 hour (AID 1224888); further: nearly all actives have a fitted effect of over 35% in size
Method in brief: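 Real-time, in one plate: 600 HEK293 cells/well with dead-cell DNA dye, pinned compound after 5 h, 37 C incubation over 40 h; viable cells give no appreciable fluorescence.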

[2] = qHTS RealTime-Glo MT Cell Viability Assay in HepG2 cells - 0 hour (AID 1224889); further: nearly all actives have a fitted effect of over 50% in size
Method in brief: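 HepG2 suspension premixed with RealTime-Glo reagents is plated at 600 cells per well and left 5 h at 37 C/5% CO2. Compounds in DMSO then go in, and bioluminescence reflecting viable cell number is recorded over 40 h.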

[3] = A CellTox Green Cytotoxicity Assay to monitor cytotoxicity in HepG2 cells - 8 hour (AID 1224890); further: nearly all actives have a fitted effect of over 45% in size
Method in brief: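 Cytotoxicity was tracked as dead-cell DNA fluorescence in HepG2 cells treated with test compounds at 37 C; each time-point value comes from one kinetic series spanning 0, 8, 16, 24, 32 and 40 h.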

[4] = qHTS assay to identify small molecule antagonists of the estrogen receptor alpha (ER-alpha) signaling pathway using the BG1 cell line in the presence of 0.1 nM 17-beta-estradiol - cell viability counter screen (AID 1259241); further: nearly all actives have a fitted effect of over 40% in size
Method in brief: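 In this screen, hormone-deprived VM7Luc4E2 cells were seeded at 4,000 per well, dosed with compound and 0.1 nM estradiol final, and incubated 22 hr at 37C and 5% CO2; fluorogenic live-cell protease signal reported viability.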

[5] = qHTS assay to identify small molecule antagonists of the androgen receptor (AR) signaling pathway using the MDA cell line in the presence of 0.5 nM R1881 - cell viability counter screen (AID 1259242); further: nearly all actives have a fitted effect of over 45% in size
Method in brief: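 Cells seeded at 3,000/well and allowed 5 hr at 37C, 0% CO2 before compound transfer and R1881 (0.5 nM final) addition; 16 hr later, live-cell protease fluorescence indicated cytotoxicity.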

[6] = molecular target: Estrogen receptor (Homo sapiens) (UniProt P03372); test: qHTS assay to identify small molecule antagonists of the estrogen receptor alpha (ER-alpha) signaling pathway using the BG1 cell line in the presence of 0.1 nM 17-beta-estradiol (AID 1259244); further: nearly all actives have a fitted effect of over 50% in size
Estrogen receptor (Homo sapiens), sequence (P03372 whole entry, looked up): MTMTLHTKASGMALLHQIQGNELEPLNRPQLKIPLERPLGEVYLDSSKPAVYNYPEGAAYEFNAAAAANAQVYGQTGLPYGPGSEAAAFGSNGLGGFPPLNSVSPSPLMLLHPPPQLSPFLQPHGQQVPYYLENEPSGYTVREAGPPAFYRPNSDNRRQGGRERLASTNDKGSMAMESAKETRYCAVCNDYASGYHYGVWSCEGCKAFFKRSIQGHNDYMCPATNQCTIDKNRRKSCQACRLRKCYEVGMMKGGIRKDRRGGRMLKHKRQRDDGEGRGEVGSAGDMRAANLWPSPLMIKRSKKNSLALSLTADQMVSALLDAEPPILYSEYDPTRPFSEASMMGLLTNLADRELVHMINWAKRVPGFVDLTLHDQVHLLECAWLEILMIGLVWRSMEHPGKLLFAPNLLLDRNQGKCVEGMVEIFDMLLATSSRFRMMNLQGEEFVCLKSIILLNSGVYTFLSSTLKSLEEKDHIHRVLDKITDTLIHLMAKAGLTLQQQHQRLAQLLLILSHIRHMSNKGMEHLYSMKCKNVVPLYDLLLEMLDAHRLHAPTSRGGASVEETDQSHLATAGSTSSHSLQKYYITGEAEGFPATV
Method in brief: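 Luciferase signal from VM7Luc4E2 ERE-reporter cells, co-dosed with test compound and 0.1 nM final 17beta-estradiol for 22 h, read with ONE-Glo.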

[7] = qHTS assay to identify small molecule phospholipidosis (PLD) inducers (AID 1259344; active means well fitted curve in the direction sought with a large enough effect; an effect the other way counts as inactive or inconclusive)
Method in brief: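 After 4 h attachment on collagen I, HepG2 cells were dosed with compound alongside LipidTOX Red, kept 24 h at 37 C, fixed, and imaged for lamellar phospholipid pits.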

[8] = qHTS assay to identify small molecule HDAC inhibitors (AID 1259364);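 further: wild-type HCT-116 cells with endogenous class I/II HDAC activity; top concentration of the series differs between compounds; nearly all actives have a fitted effect of over 45% in size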
Method in brief: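 HCT-116 wt cells, 1,500/well, overnight attach. Compounds (DMSO) 2 h, 37 °C. HDAC-Glo I/II, 30 min RT. Luminescence.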

[9] = qHTS assay to identify small molecule HDAC inhibitors - cell viability counter screen (AID 1259365); further: series mostly up to about 92 µM; nearly all actives have a fitted effect of over 50% in size
Method in brief: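 Measured quantity is CellTiter-Glo luminescence from wild-type HCT-116 cells after compound incubation of 2hr at 37C, 5% CO2; reagent developed 30min at room temperature.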

[10] = qHTS assay to identify small molecule agonists of the sonic hedgehog signaling (Shh) pathway (AID 1259368; calls by dose curve;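 further: NIH/3T3-derived 3T3Gli1-Luc cells carrying a stable Gli1-driven firefly luciferase reporter; series mostly up to about 92 µM; nearly all actives have a fitted effect of over 15% in size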)
Method in brief: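 Following a 24 hr incubation with DMSO-dissolved compounds at 37 C, 5% CO2, Gli1-Luc NIH/3T3-derived cells received luciferase reagent for 30 min at room temperature prior to luminescence measurement.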

[11] = qHTS assay to identify small molecule antagonists of the sonic hedgehog signaling (Shh) pathway (AID 1259369; calls by dose curve; further: nearly all actives have a fitted effect of over 45% in size)
Method in brief: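 Read-out is luminescence from a firefly luciferase gene controlled by the Gli1 response element, in 3T3Gli1-Luc cells pre-incubated 4hr then exposed to compounds and conditioned medium for 24hr.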

[12] = molecular target: Estrogen receptor beta (Homo sapiens) (UniProt Q92731); test: qHTS assay to identify small molecule agonists of the estrogen receptor beta (ER-beta) signaling pathway (AID 1259377; active means well fitted activation curve with a large enough effect in the signal ratio in the repeat runs, not every such curve was filed as active; the % refers to the signal ratio)
Estrogen receptor beta (Homo sapiens), sequence (Q92731 whole entry, looked up): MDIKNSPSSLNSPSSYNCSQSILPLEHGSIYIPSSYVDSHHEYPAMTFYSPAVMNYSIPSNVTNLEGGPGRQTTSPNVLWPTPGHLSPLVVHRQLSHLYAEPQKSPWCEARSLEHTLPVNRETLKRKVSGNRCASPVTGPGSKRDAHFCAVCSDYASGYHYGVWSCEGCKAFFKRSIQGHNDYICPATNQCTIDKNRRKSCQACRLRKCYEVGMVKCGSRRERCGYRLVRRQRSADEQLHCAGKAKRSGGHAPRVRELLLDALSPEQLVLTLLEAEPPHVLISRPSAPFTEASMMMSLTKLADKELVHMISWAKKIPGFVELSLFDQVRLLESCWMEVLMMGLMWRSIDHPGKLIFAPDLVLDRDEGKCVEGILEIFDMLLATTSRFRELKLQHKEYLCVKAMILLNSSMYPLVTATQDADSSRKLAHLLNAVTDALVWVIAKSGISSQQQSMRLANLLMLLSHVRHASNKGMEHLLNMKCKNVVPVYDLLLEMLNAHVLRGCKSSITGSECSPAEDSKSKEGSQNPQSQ
Method in brief: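 Reporter cells (HEK293T, ER-beta-UAS-bla) receive compounds or DMSO after a 6 hr pre-incubation. They then incubate 16 hr at 37C/5% CO2, and fluorescence from LiveBLAzer B/G substrate is measured after 2 hours at room temperature.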

[13] = molecular target: Estrogen receptor beta (Homo sapiens) (UniProt Q92731); test: qHTS assay to identify small molecule antagonists of the estrogen receptor beta (ER-beta) signaling pathway (AID 1259378; active means well fitted inhibition curve with a large enough effect in the signal ratio in the repeat runs, not every such curve was filed as active; the % refers to the signal ratio)
Method in brief: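 ER-beta-UAS-bla HEK293T (GripTite) cells in 2% charcoal-stripped FBS medium were preincubated 6 hr at 37C, dosed with compound, then stimulated with 1 nM E2 (final) for 16 hr; beta-lactamase reporter read by B/G FRET fluorescence after 2 hr substrate loading.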

[14] = qHTS assay to identify small molecule agonists of the androgen receptor (AR) signaling pathway in the presence of an antagonist - cell viability counter screen (AID 1259379);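 further: MDA-kb2 human breast cancer cells carrying an MMTV luciferase reporter; series mostly up to about 92 µM; nearly all actives have a fitted effect of over 25% in size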
Method in brief: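 Each compound was tested at 15 concentrations on MDA-kb2 cells in the presence of 3.0uM nilutamide. Viability was measured by CellTiter-Fluor fluorescence after a 16 hr incubation at 37C in a CO2-free atmosphere.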

[15] = qHTS assay to identify small molecule agonists of the estrogen receptor beta (ER-beta) signaling pathway - cell viability counter screen (AID 1259380); further: nearly all actives have a fitted effect of over 30% in size
Method in brief: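 Compounds dissolved in DMSO were pin-transferred onto ER-beta-UAS-bla HEK293T cells that had settled 6 hr, and exposure ran 16 hr at 37C. Following the reporter read, CellTiter-Glo luminescence after 30 min at room temperature indicated cytotoxicity.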

[16] = qHTS assay to identify small molecule antagonists of the estrogen receptor beta (ER-beta) signaling pathway - cell viability counter screen (AID 1259382); further: series mostly up to about 92 µM; nearly all actives have a fitted effect of over 55% in size
Method in brief: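 CellTiter-Glo ATP luminescence measured after the LiveBLAzer read in the same wells; ER-beta-UAS-bla HEK293T cells, 16 hr compound treatment with 1nM 17-beta-estradiol agonist at 37C, 5% CO2.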

[17] = molecular target: Androgen receptor (Homo sapiens) (UniProt P10275); test: qHTS assay to identify small molecule antagonists of the androgen receptor (AR) signaling pathway using the MDA cell line in the presence of 0.5 nM R1881 (AID 1259243); further: nearly all actives have a fitted effect of over 50% in size
Androgen receptor (Homo sapiens), sequence (P10275 whole entry, looked up): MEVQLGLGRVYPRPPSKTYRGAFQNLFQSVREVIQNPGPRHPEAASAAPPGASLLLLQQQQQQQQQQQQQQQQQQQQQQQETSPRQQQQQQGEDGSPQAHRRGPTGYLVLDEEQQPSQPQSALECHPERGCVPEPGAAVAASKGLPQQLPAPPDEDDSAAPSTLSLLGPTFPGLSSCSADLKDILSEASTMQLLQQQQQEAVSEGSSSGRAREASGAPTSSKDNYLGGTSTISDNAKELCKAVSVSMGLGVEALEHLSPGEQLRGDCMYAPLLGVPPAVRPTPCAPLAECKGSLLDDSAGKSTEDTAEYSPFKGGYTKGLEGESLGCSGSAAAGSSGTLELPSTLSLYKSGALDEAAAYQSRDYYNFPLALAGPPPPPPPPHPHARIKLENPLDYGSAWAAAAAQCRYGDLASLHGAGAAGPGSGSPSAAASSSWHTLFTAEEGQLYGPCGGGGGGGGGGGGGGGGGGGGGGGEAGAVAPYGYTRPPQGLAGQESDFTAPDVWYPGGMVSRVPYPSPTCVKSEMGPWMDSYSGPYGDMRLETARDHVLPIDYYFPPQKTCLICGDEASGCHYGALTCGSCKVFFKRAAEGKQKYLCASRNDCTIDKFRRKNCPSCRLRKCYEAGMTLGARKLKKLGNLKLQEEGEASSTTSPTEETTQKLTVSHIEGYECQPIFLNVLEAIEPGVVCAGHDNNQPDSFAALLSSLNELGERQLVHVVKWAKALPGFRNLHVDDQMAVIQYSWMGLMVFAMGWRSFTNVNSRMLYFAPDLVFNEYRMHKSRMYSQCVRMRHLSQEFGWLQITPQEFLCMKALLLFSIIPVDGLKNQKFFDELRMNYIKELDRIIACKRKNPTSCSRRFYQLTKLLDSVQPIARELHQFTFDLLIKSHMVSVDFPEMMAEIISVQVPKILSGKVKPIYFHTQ
Method in brief: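 Luminescence from an AR/GR-responsive MMTV-luciferase construct in MDA-kb2 breast carcinoma cells, read 30 min after ONE-Glo, following 16 hr co-treatment with compounds and 0.5 nM R1881.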

[18] = qHTS assay to identify small molecule agonists of the sonic hedgehog signaling (Shh) pathway - cell viability counter screen (AID 1259366); further: nearly all actives have a fitted effect of over 50% in size
Method in brief: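 In quantitative high-throughput format, 3T3 Gli1-Luc cells were exposed to compounds for 24hr and multiplexed for viability using CellTiter-Fluor, incubated 1hr at 37C before the fluorescence read.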

[19] = qHTS assay to identify small molecule antagonists of the sonic hedgehog signaling (Shh) pathway - cell viability counter screen (AID 1259367); further: nearly all actives have a fitted effect of over 55% in size
Method in brief: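 Conditioned medium drove Shh signaling in 3T3 Gli1-Luc cells exposed to compounds at 37C and 5% CO2. Viability was determined from CellTiter-Fluor fluorescence, with reagent incubated 1 hr after 23 hr of treatment.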

[20] = molecular target: Androgen receptor (Homo sapiens) (UniProt P10275); test: qHTS assay to identify small molecule agonists of the androgen receptor (AR) signaling pathway in the presence of an antagonist (AID 1259381; calls by dose curve; further: nearly all actives have a fitted effect of over 15% in size)
Method in brief: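 Plated MDA-kb2 cells (3,000/well) were pre-incubated 5hr, given nilutamide (3.0uM final) or buffer, then dosed with compounds in DMSO at 15 concentrations. Luciferase activity was quantified by luminescence after 16hr at 37C.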

Measured: Potency

CO/N=C(/C(=O)N[C@@H]1C(=O)N2C(C(=O)[O-])=C(C[n+]3ccn4ncccc43)CS[C@H]12)c1nsc(N)n1
not listed: [17] | [18] | [19] | [20]
inactive: all other assays above

COc1cc(OC)nc(O[C@H](C(=O)O)C(OC)(c2ccccc2)c2ccccc2)n1
not listed: [7] | [14]
inactive: all other assays above

CC(C)Cn1cnc2c1c(=O)n(C)c(=O)n2C
not listed: [12] | [15] | [17] | [20]
inactive: all other assays above

COc1cc(/C=C/C(N)=O)cc(OC)c1OC
not listed: [7] | [14] | [15] | [16]
inactive: all other assays above

CO[C@@]1(NC(=O)Cc2cccs2)C(=O)N2C(C(=O)O)=C(COC(N)=O)CS[C@@H]21
not listed: [12] | [13] | [17] | [20]
inactive: all other assays above

COc1ccc(CCO)cc1
not listed: [6] | [7] | [15]
inactive: all other assays above

O=C1NC(c2ccccc2)(c2ccccc2)C(=O)N1COP(=O)(O)O
not listed: [6] | [7] | [9] | [12] | [13] | [14]
inactive: all other assays above

CC(C)NC(=O)c1ccc(C=O)cc1
not listed: [7] | [19]
inactive: all other assays above
